This is an account of results in PubChem BioAssay (NCI).

Common to all, as to assay: NCI-60 one-dose screen, 48 h (100 = growth as untreated, 0 = no growth, -100 = all killed)
Settings in all cases: 10 µM unless noted

Test [1] concerns SR leukemia.
Test [2] concerns RPMI-8226 leukemia.
Test [3] concerns OVCAR-8 ovarian.
The subject of test [4] is OVCAR-5 ovarian.
The subject of test [5] is SK-OV-3 ovarian.
Test [6] concerns IGROV1 ovarian.
Test [7] has as its system OVCAR-3 ovarian.
Test [8] relates to HS 578T breast.
Test [9] has as its system NCI/ADR-RES ovarian.
Test [10] relates to OVCAR-4 ovarian.

This is part of a sample that, as a whole, favours compounds with a hit. Of some 83,000 tested, about 20% had one in any assay.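 Single-concentration screen, 48 h exposure, 96-well plates. Endpoint: percent growth. Below 10 = active.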 Unmarked numbers belong to inactive results. Active and inactive are the calls of the source.

On to `Cc1ccc(C)c(CCO)c1`, for which the growth in test [1] is 110%; in test [2], 138%; in test [3] it was 98.8%; in [4] it was 97%; in test [5], 100%; in test [6], 115%. Besides, the growth is 101% in test [7], 105% in test [8] and 102% in test [9].
With `COc1cc(-c2ccc(NC(=O)CC(C)=O)c(OC)c2)ccc1NC(=O)CC(C)=O`, the growth was 93.7% in test [1]; 95.2% in [2]; 94.8% in test [3]; 98.3% in [4]; 101% in test [5]; 112% in [6]. In addition, the values for the growth in test [7], in [8] and in [9] were 110%, 117% and 95.2%, respectively.
Take `CCCCCCCCCCCCCCCCOc1ccccc1NC(=O)CC(C)=O`: the growth was 107% in test [1]; 64% in test [2]; 113% in [3]; 102% in [4]; 111% in [5]; 88.4% in test [6]. Besides, the growth in [7] was 118%; in test [8], 118%; in test [9], 100%.
With `CCOC(=O)c1c[nH][nH]c1=O`, the growth was 109% in [1]; 93% in test [2]; 105% in test [3]; 94.8% in [4]; 110% in test [5]; 112% in [7]. The growth in test [8] is 119%; in test [9] it was 98.4%.
For the compound `CCC(C)c1c(N)n(S(=O)(=O)c2ccc(C)cc2)oc1=O` (stereo unspecified), the growth in test [1] is 107%; in test [2], 100%; in test [4], 99.1%; in test [10], 109%; in [5], 113%; in test [6], 88.7%. The growth was 118% in [7], 130% in [8] and 120% in [9].
With `Ic1cccs1`, the growth in test [1] was 97.9%; in test [2], 106%; in [4] it was 107%; in [10] it was 102%; in [5] it was 115%; in test [6], 105%. For the same compound, the growth in test [7] was 107%; in test [8], 98.8%; in test [9] it was 98.8%.
Regarding `CCOC(=N)CC(=O)Nc1cccc(C)c1Cl`, the growth in [1] is 105%; in test [2], 107%; in test [3] it was 99.4%; in test [10] it was 106%; in test [5], 97.7%; in test [6], 104%. In addition, the growth in test [7] was 104%; in test [8] it was 105%; in test [9] it was 97.7%.
In the case of `COc1cc2c(c(OC)c1OC)-c1ccc(SC)c(=O)cc1[C@@H](NC1OC(CO)C(O)C(O)C1O)CC2` (stereo partly specified), the growth in test [1] was -22.4% (active); in test [2] it was 19.7%; in test [4], 28.1%; in test [10], 68.3%; in test [5], 1.33% (active); in test [6] it was 14.8%. The growth was -15.5% (active) in [7], 28.5% in [8] and 7.19% (active) in [9].
Regarding `OC(CCN1CCCCC1)(c1ccccc1)c1ccccc1`, the growth is 104% in test [1]; 100% in test [2]; 99% in test [3]; 99.8% in [10]; 112% in [5]; 106% in test [6]. The growth in [7] was 112%; in [8] it was 107%; in test [9] it was 100%.
As for `Nc1ncnc2c1ncn2C1OC(CO)C2OC21` (stereo unspecified), the growth in [1] was 112%; in [2], 103%; in test [3] it was 98.7%; in [10] it was 109%; in test [5] it was 105%; in test [6] it was 111%. For the same compound, the growth in test [7] is 106%; in test [8], 98.9%; in test [9], 110%.
In the case of `CC(C)c1ncc([N+](=O)[O-])n1C`, the growth in [1] was 106%; in test [2], 102%; in [3] it was 97.5%; in [4], 103%; in test [5] it was 112%; in [7] it was 125%. The growth in test [8] was 80.1%; in test [9], 108%.
For the compound `Clc1ccc(C(SCc2ccccc2)SCc2ccccc2)cc1`, the growth in test [1] is 81%; in [2], 83%; in [4] it was 93.3%; in test [10] it was 89%; in [5], 94.9%; in test [6], 93.2%. Besides, the values for the growth in test [7], in test [8] and in test [9] were 90.1%, 93.4% and 98.9%, respectively.
In the case of `NC(CO)(CO)c1ccccc1`, the growth in test [1] was 96.7%; in test [2], 94.2%; in [4], 101%; in [10] it was 104%; in [5], 105%; in [6] it was 104%. Moreover, the growth in [7] is 97.5%; in test [8] it was 95.5%; in test [9], 111%.
Turning to `N=C(N)c1nn(C2OC(CO)C(O)C2O)c2nc[nH]c(=O)c12` (stereo unspecified), the growth was -22.7% (active) in [1]; -19% (active) in test [2]; 30.2% in test [4]; -6.89% (active) in test [10]; -15.7% (active) in test [5]; 21.8% in test [6]. Moreover, the results for the growth in test [7], in test [8] and in test [9] were -51.9% (active), -19.4% (active) and -10.4% (active), respectively.
For `NNC(=O)CCCCl`, the growth is 114% in [1]; 114% in [2]; 104% in test [3]; 106% in [10]; 123% in [5]; 106% in [6]. The growth in [7] is 104%; in test [8] it was 112%; in test [9], 106%.
For `COC1(OC)C2(Cl)C(Cl)=C(Cl)C1(Cl)C1COCC12` (stereo unspecified), the growth in test [1] was 89.9%; in [2] it was 106%; in [3] it was 93.9%; in [10], 97.7%; in [5] it was 96%; in [6], 113%. For the same compound, the growth in test [7] was 110%; in test [8] it was 87.4%; in [9], 110%.
As for `COC1C(=O)CCC2(CO2)C1(O)C1(C)OC1CCC(C)C` (stereo unspecified), the growth in [1] was 32.2%; in test [2] it was 77.4%; in test [4], 87.2%; in [10], 89.7%; in test [5], 101%; in test [6], -5.17% (active). In addition, the growth is 95.1% in test [7], 90.5% in [8] and 86.8% in [9].
